# Results as given in PubChem BioAssay (NCI).
# Values joined by “and” are separate entries in the source; they are usually repeats but may differ in a detail not shown here. Equal entries are not always repeated. About 83,000 compounds went through this panel and 20% of them were active in at least one assay; those are over-represented in the sample as a whole.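 Testing used 96-well plates and a 48-hour single-concentration exposure. Example: -40 means 40% of the starting cells died.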 Values without a mark were called inactive. Active and inactive are the calls of the source. How the source made its calls: active means growth percent below 10; inactive means the rest.
# Experiments:
# Assay in all cases: NCI-60 one-dose screen, 48 h (100 = growth as untreated, 0 = no growth, -100 = all killed)
# Conditions in all cases: 10 µM unless noted
# SR leukemia = test system: SR leukemia
# RPMI-8226 leukemia = test system: RPMI-8226 leukemia
# OVCAR-8 ovarian = test system: OVCAR-8 ovarian
# OVCAR-5 ovarian = test system: OVCAR-5 ovarian
# OVCAR-4 ovarian = test system: OVCAR-4 ovarian
# OVCAR-3 ovarian = test system: OVCAR-3 ovarian
# HS 578T breast = test system: HS 578T breast
# NCI/ADR-RES ovarian = test system: NCI/ADR-RES ovarian
# T-47D breast = test system: T-47D breast
# BT-549 breast = test system: BT-549 breast
# MDA-MB-435 melanoma = test system: MDA-MB-435 melanoma
# MCF7 breast = test system: MCF7 breast
# HCT-116 colon = test system: HCT-116 colon
# HCC-2998 colon = test system: HCC-2998 colon
# KM12 colon = test system: KM12 colon
# SK-OV-3 ovarian = test system: SK-OV-3 ovarian
# SW-620 colon = test system: SW-620 colon
# IGROV1 ovarian = test system: IGROV1 ovarian
Structure (SMILES),growth (SR leukemia),growth (RPMI-8226 leukemia),growth (OVCAR-8 ovarian),growth (OVCAR-5 ovarian),growth (OVCAR-4 ovarian),growth (OVCAR-3 ovarian),growth (HS 578T breast),growth (NCI/ADR-RES ovarian),growth (T-47D breast),growth (BT-549 breast),growth (MDA-MB-435 melanoma),growth (MCF7 breast),growth (HCT-116 colon),growth (HCC-2998 colon),growth (KM12 colon),growth (SK-OV-3 ovarian),growth (SW-620 colon),growth (IGROV1 ovarian)
Cc1ccc(S(=O)(=O)n2ccnc2)cc1,140%,100%,100%,102%,102%,101%,111%,101%,96.8%,122%,108%,99%,98%,102%,95.8%,,,
O=C(NC(=O)c1ccc(F)c(Cl)c1)NC1CC1,91.4%,98% and 102%,,109% and 105%,119% and 93.4%,104% and 107%,102% and 96.6%,107% and 103%,91.8%,107% and 109%,114% and 102%,100% and 89.6%,104% and 105%,96.2% and 106%,105% and 101%,114% and 105%,104% and 100%,
O=C(O)COc1ccccc1F,99.5%,98.4%,,104%,111%,108%,101%,114%,107%,108%,108%,107%,95.5%,111%,104%,119%,104%,105%
CN(C=O)c1ccccc1,101%,91%,,100%,85.3%,110%,100%,97.4%,86.7%,93.1%,102%,87.4%,89%,101%,110%,86.7%,104%,102%
CC1OS(=O)OC1C (stereo unspecified),93.5%,105% and 106%,,102% and 97.6%,104% and 100%,103% and 106%,98.3%,107% and 99.7%,93%,105% and 104%,99.3% and 101%,91.2% and 93.9%,105% and 102%,99.3% and 118%,107% and 97.5%,99.6% and 118%,105% and 98.3%,105%
Nc1c(S(=O)(=O)O)cc(Br)c2c1C(=O)c1ccccc1C2=O,93.8% and 91.4%,96.7% and 104%,,113% and 101%,101% and 111%,102% and 121%,112% and 94.3%,108% and 115%,90% and 96.7%,110%,105% and 115%,96.8% and 93.8%,109%,108% and 109%,104% and 108%,,109% and 111%,105% and 88.9%
O=P(O)(O)OC1C(OP(=O)(O)O)C(OP(=O)(O)O)C(OP(=O)(O)O)C(OP(=O)(O)O)C1OP(=O)(O)O.[Cu+2] (stereo unspecified),81.4%,101%,,155%,110%,123%,92.4%,97.3%,101%,126%,101%,86.8%,96.6%,96.3%,100%,114%,,
CCn1c2ccc(N(C)C)cc2c2cc(N(C)C)ccc21,94%,80.4%,,99.6%,24.9%,5.93% (active),107%,98.5%,88.2%,96.6%,111%,86.4%,,99.2%,92.8%,,96.2%,107%
O=C(O)/C=C/C=C/c1ccccc1,104% and 109%,112% and 99.7%,,103% and 96.8%,116% and 108%,124% and 98.8%,109% and 108%,111% and 102%,100% and 105%,103% and 107%,105% and 111%,92.9% and 94.4%,101% and 96%,104%,105% and 103%,113% and 104%,104% and 103%,
NCCCCCC(=O)O,108% and 79.8% and 111%,99.6% and 94.5%,,98.2% [middle of 4 runs],116% and 103%,,110% [middle of 4 runs],109% [middle of 4 runs],101% [middle of 4 runs],98.5% and 107% and 112%,105% [middle of 4 runs],105% [middle of 4 runs],,,114% [middle of 4 runs],103% [middle of 4 runs],109% and 98.2% and 107%,116% and 101%
CCCCCCCCCCCCCCCCC(=O)O,94.3%,99.4%,,117%,106%,115%,100%,100%,104%,112%,109%,93.9%,101%,96.8%,105%,,105%,107%
COc1ccc2oc3cc(NCCN(C)C)ccc3c(=O)c2c1,38.9%,103% and 73.2%,,88.2% and 87.1%,106% and 91.7%,121% and 107%,105% and 83.9%,90.5% and 69.6%,80.6% and 63.4%,97.2% and 93.9%,85.8% and 70.8%,84.4% and 67.8%,93.9% and 54.1%,97.4% and 77.1%,90.1% and 79.8%,92.5% and 55%,78% and 55.4%,
CS(=O)(=O)OCC1NC(=O)C(COS(C)(=O)=O)NC1=O (stereo unspecified),104% and 125%,82.7% and 90%,,106% and 124%,79.8% and 87%,122% and 94.8%,193% and 106%,103% and 97.8%,104% and 105%,78.1% and 30.1%,107% and 90.7%,93% and 85%,93.7% and 93.8%,89.7% and 103%,104% and 83.9%,107% and 120%,106% and 104%,
CCCCOC1NC(=O)NC(=O)C1(F)C(=O)OCC (stereo unspecified),37.9%,71.8% and 53.1%,,96.5% and 91.9%,98.9% and 75.8%,77.3% and 65.7%,101% and 115%,93.7% and 77.1%,80.5% and 74.7%,,56.9% and 53.4%,46.6% and 27.8%,64.5% and 43.6%,45.5% and 26.1%,60.2% and 49.4%,91.7% and 81.6%,,103% and 87.6%
